Experimental data reported in the supplement of paper PMC6555819.

What follows are sequences tested on VDR:RXRa (NR concentration 270 nM, RXRa partner concentration 90 nM) (assay: PBM binding z-score (relative to random genomic background probes); higher = stronger binding; sequences stand for … in GC…GCGATTGACAGCGTAGAATGAAGG).
Description: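 Protein-binding microarray (Agilent 4x180K custom design, double-stranded 60-nt probes: 5' GC cap, 34-nt variable region, 24-nt constant primer region; full probe sequence given). Purified or IVT nuclear receptor:RXRα heterodimers (3:1 NR:RXRα, mostly 270:90 nM) or homodimers were incubated for 1 h in PBS with 2% milk and no ligand, then detected with Alexa488 antibodies. Fluorescence from o1-orientation probes (~5 replicates averaged) was converted to z-scores against 500 random hg19 background probes. Variable regions are seed direct-repeat (DR0–DR5) sites, all their single-nucleotide variants and half-site ablations.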

| Sequence | PBM binding z-score |
| --- | --- |
| CGTCCAAGGTCAGAGGGGTCAGTGAATGCCGAGT | 7.48 |
| CGTGCAAGGTCAAAGGTCAGTGAAGAGATGACGG | 6.7 |
| GTACCAAGGTGAATAGGTCCTTGATGAGTAGGCG | 0.968 |
| CGTCCAAGGTCAAGGTAAGTGAAAGAGACTCGAA | 3.76 |
| TCTAGTTGGTCAAAGGTCACTCACTCGAAATGCG | 4.92 |
| AGAATGAGGTGACCAAAGATCAGGGAAACGCTTG | 0.0943 |
| GCGGCTGGGGCAAAGCAGGTTACCATAAGGTTGG | 0.192 |
| CCGAATGGGGCAAAGGTTACCATACTCAGTACGA | 1.77 |
| CCAACTAGGTCACCGGAAGGTCAAAGTCCGCATG | 5.87 |
| CCAGACAGGTGAAAGGTAACGCAGTCTGGTACGC | 0.77 |
| CCTAGCAGGCCAATCTGGGTCACTAAAGGCTTGA | 0.366 |
| CGTCGAAGTTCAAGGTAACGTAACAGAAAGCAGC | 2.09 |
| CTCGAAAGGTCGGTTAAGGTGAGTATACGGATAA | 2.03 |
| ATCTCTAGGTGACAAGTTCAGTGAAAGAGAGGAC | 1.63 |
| GTTTACGGGTCAAAGGTTATAGCATGAATAGAAT | 5.82 |
| CCTGGTAGGTCAATGGTCAGCTAAAGCAGCTCGC | 1.33 |
| GCATATAGGTAATAGAAGGTGAAAGTCCGATTGT | 0.0859 |
| AGAATGAGGTAAAGATCAGGGAAACAGAATACAT | 0.0577 |
| AGAATGAGGCTATTAAGATCAGGGAATTGCGGTC | -0.0838 |
| CCGACTGCGGCAAAGGTTACCATACTCAGTACGA | 0.959 |

| Sequence | PBM binding z-score |
| --- | --- |
| AATCCAGGGTCATCGTAGGCCAGAGTACGCACAG | 5.32 |
| CTCGAAAGGTCGGTCGAGGTGAGTATACGGATAA | 2.25 |
| ACTATTAGTCGAGACGAGGGCAACCGATAGGTTG | 0.293 |
| GCTATTAGTTGATAGGGCAACCGAATGATTCTCG | -0.195 |
| AGAATGAGGTTGTTAAGATCAGGGAATTGCGGTC | 0.496 |
| TCATATAGGTAAAGGTGAAACTCGAACGATATGA | 0.901 |
| CGAACTAGGTCAGAACAGGACAGTGGAGGATGAT | 0.581 |
| AGAATGAGGTTATAAGTAGATCAGGGAAGAAAGT | 1.26 |
| CGTCCAAGGTCAATGCTAGGTCAGTGTAAGCATT | 4.85 |
| GCGACTGGGGCATCAGCAGGTTCCCATAACTTAA | -0.515 |
| AGTCAAAGTTCACTAGGTGACGTAAGATTCAGCT | 4.03 |
| GCTAGTTGGTCAGTAAAAGGTCACGCACCGGTCG | 4.36 |
| CCTTACGGGTCGAGGTTATAGCACGGGTGGTACG | 1.25 |
| CGAACTAGGTCATCCAGGACAGTGAATACATTGA | 4.73 |
| CCTAGTTGGTCATGAGGTCACACACCGGATATGA | 4.97 |
| CGTCAAAGTTCAAGGTATCGTAACAGAAAGCAGC | 3.74 |
| CGAACCAGGTCAAGGACAGTGAATCTCCGCACGC | 2.22 |
| CATACAGGGTCAGCTAGCCCAGAGTAGGGACGGC | 2.52 |
| CCTAGTAGGTCAAGGTCACACACGCTATAGGTAC | 5.04 |
| CGTCCAAGATCAAAGGTCAGTGAAGAGATGACGG | 3.08 |
